Screens deposited in PubChem by Broad Institute.
The list is not random: actives were taken first. Their share in the collection is about 2.9%.
MITF act – activators of MITF-driven TRPM1 promoter reporter, primary screen, cell-based, SK-MEL-5, luciferase, single point. actives 0.75% (n = 300,000). activation, % at 12.5 µM. SK-MEL-5 TRPM1-promoter luciferase, 24 h; % of positive control, neutral wells = 0;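 active = mean activation of at least 80% with every replicate also reaching 80%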;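 also: 0% = neutral control wells and 100% = parthenolide positive control wells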
N-glyco inh – increase of ERlucT glycosylation luciferase signal, primary screen, N-linked glycosylation inhibitor project, D54 ERlucT cells, luminescence, set 2; D54 ERlucT glycosylation luciferase reporter, 24 h; percent of 100 nM tunicamycin response; reporter increase, % at 12.5 µM; actives 0.23% (n = 360,000); AID 588692, 2011;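 active = mean luciferase reporter signal, scaled so untreated is 0 and the glycosylation-blocking control 100, at or above a set limit in every replicate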;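 also: luciferase carries N-glycosylation sites so blocking glycosylation raises the light; 0% = median of neutral control wells and 100% = median of 100 nM tunicamycin wells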
PfHsp90 set2 – growth inhibition of PfHsp90-expressing yeast, primary screen, antimalarial PfHsp90 inhibitor project, S. cerevisiae, BacTiter-Glo luminescence, single point, set 2; AID 504621, 2011; actives 0.32% (n = 310,000); inhibition, % at 9.4 µM; BacTiter-Glo ATP, 48 h; yeast lacking PDR1 and PDR3 efflux regulators;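 active = every replicate shows inhibition above about 80%, whatever the replicate mean, limit read from the data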;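 also: 0% = DMSO neutral controls and 100% = 20 µM radicicol positive controls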
Wnt act – Wnt/beta-catenin pathway activators, primary screen, cell-based, plate reader, single point; Wnt/beta-catenin reporter cell assay, activator; activation, % at 9.35 µM; actives 1.2% (n = 300,000); in the data active = activation above about 30%, passing the limit was not always enough;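 also: 0% = neutral control wells and 100% = positive control wells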
NSD2 inh – NSD2 histone methyltransferase inhibitors, primary screen, biochemical, AlphaScreen, single concentration, set 2. actives 0.54% (n = 310,000). Histone-lysine N-methyltransferase NSD2 (Homo sapiens), O96028. inhibition, % at 12.5 µM. NSD2 peptide methylation, 120 min; in the data active = inhibition above about 50%
Target sequence (O96028 whole entry, looked up): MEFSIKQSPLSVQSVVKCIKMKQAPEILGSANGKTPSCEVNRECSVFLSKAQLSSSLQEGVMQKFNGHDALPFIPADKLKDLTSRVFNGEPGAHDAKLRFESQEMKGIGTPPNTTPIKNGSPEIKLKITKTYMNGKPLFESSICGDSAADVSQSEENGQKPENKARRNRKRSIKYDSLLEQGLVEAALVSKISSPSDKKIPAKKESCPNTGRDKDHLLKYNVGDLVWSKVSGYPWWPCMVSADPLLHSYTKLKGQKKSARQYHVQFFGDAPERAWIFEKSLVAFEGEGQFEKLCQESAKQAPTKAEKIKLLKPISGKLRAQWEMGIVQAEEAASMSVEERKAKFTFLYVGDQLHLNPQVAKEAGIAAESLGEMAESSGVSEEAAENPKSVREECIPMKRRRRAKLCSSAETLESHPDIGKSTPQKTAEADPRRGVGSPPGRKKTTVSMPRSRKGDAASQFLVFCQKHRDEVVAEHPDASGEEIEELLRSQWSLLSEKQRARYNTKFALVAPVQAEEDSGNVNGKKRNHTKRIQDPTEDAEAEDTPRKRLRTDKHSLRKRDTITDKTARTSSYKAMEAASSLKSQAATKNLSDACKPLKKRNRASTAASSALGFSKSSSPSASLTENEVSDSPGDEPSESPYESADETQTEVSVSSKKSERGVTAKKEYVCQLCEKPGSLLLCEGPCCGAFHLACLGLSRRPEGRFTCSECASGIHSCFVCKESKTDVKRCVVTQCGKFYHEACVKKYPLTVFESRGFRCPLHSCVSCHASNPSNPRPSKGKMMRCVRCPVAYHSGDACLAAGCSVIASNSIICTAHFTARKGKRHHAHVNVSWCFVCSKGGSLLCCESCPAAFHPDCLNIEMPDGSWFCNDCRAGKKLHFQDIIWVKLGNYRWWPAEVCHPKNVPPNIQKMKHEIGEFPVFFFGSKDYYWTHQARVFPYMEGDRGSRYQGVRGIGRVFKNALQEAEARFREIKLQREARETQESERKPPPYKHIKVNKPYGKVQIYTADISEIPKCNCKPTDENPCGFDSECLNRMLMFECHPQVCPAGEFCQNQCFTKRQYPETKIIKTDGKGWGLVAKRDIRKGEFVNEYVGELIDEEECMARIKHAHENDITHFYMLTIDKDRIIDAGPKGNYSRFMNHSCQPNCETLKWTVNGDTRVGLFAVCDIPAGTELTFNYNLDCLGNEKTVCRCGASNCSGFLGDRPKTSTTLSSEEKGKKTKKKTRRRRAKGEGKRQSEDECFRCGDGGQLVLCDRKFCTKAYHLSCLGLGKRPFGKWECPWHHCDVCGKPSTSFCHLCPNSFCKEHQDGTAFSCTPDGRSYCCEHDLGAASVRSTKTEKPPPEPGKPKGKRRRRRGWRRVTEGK
MITF TRPM1 inh – inhibitors of MITF-dependent TRPM1 promoter reporter, primary screen, cell-based, SK-MEL-5, single point, luciferase; inhibition, % at 12.5 µM; SK-MEL-5 TRPM1 promoter luciferase, 24 h; actives 0.83% (n = 330,000); AID 488899, 2010;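 active = mean inhibition across replicates of 60% or more, whatever share of single replicates reaches that level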
The depositor's hits bear a star; ? = inconclusive; . = no result shown.

SMILES	MITF act	N-glyco inh	PfHsp90 set2	Wnt act	NSD2 inh	MITF TRPM1 inh
CC(CCc1ccccc1)NC(=O)c1ccc(C(=O)NC(C)CCc2ccccc2)cc1 (stereo not given)	-74	-6	-17	-8	0	74*
CCOc1nc2c(c(C)nn2-c2ccccc2)c(C)c1CCC(=O)NCCN1CCOCC1	.	.	.	.	0	.
CCOC(=O)Cc1cc(=O)n(-c2nc3ccccc3s2)[nH]1	-2	1	-19	.	5	2
Cc1[nH]c2ccccc2c1-c1csc(NC(=O)CN2CCOCC2)n1	-16	5	-4	4	-1	17
CC1=CC(=O)O[C@@H]1[C@@]1(C)C[C@H]2OC(=O)C[C@H]3[C@@H](C)C(=O)C(O)=C1[C@@]23CO	3	0	5	-2	.	-2
CCCCSc1ncc(C(=O)OCC)c(N)n1	112*	-8	32	.	-1	-128
O=C(Nc1nc2ccccc2[nH]1)C1CC1	9	13	-9	4	-1	-10
Cc1cccc(OCCOCCSc2ncccn2)c1	4	0	8	.	24	-3
Cc1cc(-c2nc3ncccc3o2)ccc1NC(=O)c1ccc([N+](=O)[O-])o1	3	-1	-14	0	2	-3
Cc1c(CCOC(=O)C23CC4CC(CC(C)(C4)C2)C3)sc[n+]1CC(=O)c1ccccc1	-1	-8	-28	-3	4	3
O=C(N/N=C/c1ccc(Cl)cc1)Nc1ccccc1	95*	1	-23	15	-4	-97
CCCNC(=O)c1nnsc1S(=O)c1ccc(Cl)cc1 (stereo not given)	-67	-18	105*	-7	-1	67*
N#Cc1c(NC(=O)CSc2ncn[nH]2)sc2c1CCCCC2	-79	-13	0	.	0	80*
CC(C)N=c1cc2n(-c3ccc(Cl)cc3)c3ccccc3nc-2cc1Nc1ccc(Cl)cc1	-74	-12	11	-13	.	74*
COc1ccc(-c2c3c(nc4sc(C(=O)Nc5ccccc5)c(N)c24)CCC3)cc1	14	-4	-2	36*	1	-21
FC(F)Sc1ccc(Nc2ncnc3nc[nH]c23)cc1	95*	-6	0	.	-2	-101
Cc1cc(NS(=O)(=O)c2ccc(NC(=O)COc3ccc(Cl)c(C)c3)cc2)no1	-11	0	3	-1	1	8
Cc1ccc(-n2c(SCC(=O)c3ccc(Br)cc3)nnc2-c2ccncc2)cc1	.	.	.	.	0	.
Cc1ccc(NC(=O)/C(C#N)=N/Nc2ccc(C(=O)O)cc2)c(C)c1	0	-1	-9	44*	-3	1
O=C(NC(CSCc1ccccc1)C(=O)N/N=C/c1ccc(O)cc1O)c1ccc([N+](=O)[O-])cc1 (stereo not given)	-70	-7	-10	.	5	70*
O=C(COC(=O)CCN1C(=O)/C(=C\C=C\c2ccccc2)SC1=S)Nc1cc(F)ccc1F	-63	0	-29	-1	1	63*
Cc1c(/C=C/C(=O)c2ccccc2)cnn1C	.	-1	5	.	4	-56
C#CCOCCOCCOCCNc1nc(N2CCN(C(=O)CCCCCCCCCCNC(=O)[C@@H](CCSC)n3cc(CCO)nn3)CC2)nc(N2CCN(C(=O)CCCCCCCCCCNC(=O)[C@H](CO)n3cc(CCCCCN)nn3)CC2)n1	-9	2	18	.	.	10
CC(/C=N/NC(=O)c1ccncc1)=C\c1ccccc1	22	-2	13	6	-3	-26
O=C(CSCC(=O)Nc1ccccc1)N/N=C/c1c(O)ccc2ccccc12	-68	-9	-14	-8	0	69*
SMILES	MITF act	N-glyco inh	PfHsp90 set2	Wnt act	NSD2 inh	MITF TRPM1 inh
O=[N+]([O-])c1ccc(Cl)c(S(=O)(=O)Nc2ccc(-c3ccc(N4CCOCC4)nn3)cc2)c1	4	1	-16	5	2	0
Cc1oc(-c2ccc(Cl)cc2)nc1CN1CCC(C(=O)NCCCN2CCCC(C)C2)CC1 (stereo not given)	-95	-10	-8	0	7	96*
CCN(CC)CCNc1ncnc2c1sc1nc(N3CCOCC3)c3c(c12)CCCC3	-77	-10	-6	-1	29	77*
O=C(c1cccs1)n1cc(C(=S)N2CCOCC2)c2ccccc21	-10	-1	11	50*	11	12
Nc1c(C(=O)Nc2ccc3c(c2)OCCO3)nnn1Cc1ccc(Br)cc1	111*	-8	-49	36*	-1	-108
COc1ccc(-c2ccc(SCC(=O)Nc3nnc(C)s3)nn2)cc1	20	0	19	35*	0	-31
O=C(NCc1ccc(Cl)nc1)c1csc([C@@H]2C[C@H](O)[C@@H](CO)O2)n1	.	0	.	-2	-1	.
O=c1c(-c2ccc(O)cc2)coc2cc(OC3OC(CO)C(O)C(O)C3O)cc(O)c12 (stereo not given)	31	4	6	?	.	-25
NS(=O)(=O)c1ccc(CNC(=O)c2ccc(S(=O)(=O)C(F)F)cc2)cc1	4	-2	-26	36*	-4	0
Cc1cc(C)n2ncc(/C(N)=N/OC(=O)c3ccccc3F)c2n1	?	-4	-7	38*	-2	-77
COc1ccc(C=CC(=O)c2ccc(OC)c(OC)c2O)cc1OC	16	37*	23	-4	5	-11
Cc1cccc(OCC(=O)Nc2cc(NC(=O)COc3cccc(C)c3C)cc(C(=O)O)c2)c1C	.	2	-26	0	1	19
COc1cc(C2C(C#N)=C(C)NC3=C2C(=O)c2ccccc23)cc(OC)c1OC (stereo not given)	-77	12	-10	-1	.	77*
Nc1nonc1-c1nc2ccccc2n1CC(=O)Nc1ccccc1	-6	4	-35	5	3	10
CC(C)N1CCN(c2ccc(OCC3COC(Cn4cncn4)(c4ccc(Cl)cc4Cl)O3)cc2)CC1 (stereo not given)	1	-4	113*	-1	14	-4
CC(C)NC(=O)CCn1nnc(-c2cccs2)n1	.	.	.	.	5	.
CC1(C)N([O-])c2cc([N+](=O)[O-])ccc2[N+]1=O	.	.	.	7	85*	.
O=C(O)c1cc(NS(=O)(=O)c2ccc3ccccc3c2)ccc1O	7	-2	-1	-9	0	-5
Oc1ccc(NC(=S)N=Nc2c(O)[nH]c3ccc(Br)cc23)cc1	-36	0	-14	-2	.	40
CC(=O)c1cccc(-c2ccnc3c2CC(C(=O)NCc2ccc(F)c(F)c2)O3)c1 (stereo not given)	.	34*	.	1	-3	.
CCCCCCCCCCCCCCCC[n+]1ccc(C(N)=O)cc1	-22	-12	104*	-26	4	18
CN(Cc1cc2ccccc2[nH]c1=O)C(=O)COc1ccccc1	-4	0	-15	50*	-2	0
O=C1C=CC(=O)C(CNc2ccc(C(=O)OCc3ccccc3)cc2)=C1	.	2	-26	-26	.	66*
S=C(c1ccc(-c2ccc(Br)cc2)o1)N1CCOCC1	.	-7	.	53*	0	.
O=C(Nc1ccc2ccccc2c1)c1ccccc1O	5	-17	-1	8	-5	-5
